Data published in PubChem BioAssay (NCI).
Compounds without any hit were thinned out: in the full panel of roughly 83,000, 20% have a hit.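 Each cell line was grown in a 96-well plate and treated with one concentration of compound for 48 hours. Values below 10 were considered active.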 Activity calls are given as the source filed them.

Columns and labels:
Assay in all cases: NCI-60 one-dose screen, 48 h (100 = growth as untreated, 0 = no growth, -100 = all killed)
Conditions in all cases: 10 µM unless noted
SK-MEL-2 melanoma = tested on: SK-MEL-2 melanoma
EKVX NSCLC = tested on: EKVX NSCLC
SN12C renal = tested on: SN12C renal
UO-31 renal = tested on: UO-31 renal
TK-10 renal = tested on: TK-10 renal
ACHN renal = tested on: ACHN renal
CAKI-1 renal = tested on: CAKI-1 renal
A498 renal = tested on: A498 renal
CCRF-CEM leukemia = tested on: CCRF-CEM leukemia
MOLT-4 leukemia = tested on: MOLT-4 leukemia

Row | Compound | growth (SK-MEL-2 melanoma) | growth (EKVX NSCLC) | growth (SN12C renal) | growth (UO-31 renal) | growth (TK-10 renal) | growth (ACHN renal) | growth (CAKI-1 renal) | growth (A498 renal) | growth (CCRF-CEM leukemia) | growth (MOLT-4 leukemia)
1 | O=C(/C=C/c1c(Cl)nc2sccn12)c1nccs1 | 80.3% (inactive) | 97.5% (inactive) | 89% (inactive) | 81.8% (inactive) | 118% (inactive) | 89.1% (inactive) | 78.8% (inactive) | 72.2% (inactive) | 93.4% (inactive) | 89.3% (inactive)
2 | N#CC1=C(c2ccc(Br)cc2)NC(SCC(=O)c2ccc(Br)cc2)NC1=O (centres undefined) | 98% (inactive) | 104% (inactive) | 109% (inactive) | 89.9% (inactive) | 118% (inactive) | 109% (inactive) | 97.1% (inactive) | 80.1% (inactive) |  | 92% (inactive)
3 | C=C1C(=O)O[C@H]2[C@H]1CC/C(COC(=O)C(=O)c1c[nH]c3ccc(OC)cc13)=C\CC[C@@]1(C)O[C@@H]21 | -60.9% (active) | -4.43% (active) | -48.5% (active) | -96.3% (active) | -56.7% (active) | -67.1% (active) | -56.9% (active) | -98.7% (active) |  | -28.2% (active)
4 | C=C1C(=O)O[C@H]2[C@H]1CC/C(COC(=O)C(=O)c1cn(C)c3ccc(OC)cc13)=C\CC[C@@]1(C)O[C@@H]21 | -47.2% (active) | -17.4% (active) | -51% (active) | -91.9% (active) | -61.4% (active) | -57.8% (active) | -43.6% (active) | -99.5% (active) |  | -16.6% (active)
5 | CCOC(CN=Cc1cc(C)c2[nH]c3ccccc3c2c1C)OCC | 91.4% (inactive) | 105% (inactive) | 99.1% (inactive) | 94.3% (inactive) | 83.3% (inactive) | 106% (inactive) | 105% (inactive) | 37.5% (inactive) |  | 81.2% (inactive)
6 | CN(C)c1ccc(/C=C/C(=O)c2cccc(Nc3nc(Nc4ccccc4)nc(Nc4ccccc4)n3)c2)cc1 | 62.1% (inactive) | 77.8% (inactive) | 91.6% (inactive) | 73.5% (inactive) | 90.9% (inactive) | 90.6% (inactive) | 91.6% (inactive) | 76.8% (inactive) |  | 80.6% (inactive)
7 | CC/C=C\CCC/C=C1/C(=O)C=C[C@@H]1C/C=C\CCCC(=O)O | 89.4% (inactive) | 103% (inactive) | 48.4% (inactive) | 70.8% (inactive) | 114% (inactive) | 42.9% (inactive) | 60.1% (inactive) | 103% (inactive) |  | 6.84% (active)
8 | CC/C=C\C[C@H](O)C/C=C1/C(=O)C=C[C@@H]1C/C=C\CCCCO | 62.5% (inactive) | 69.3% (inactive) | -15.9% (active) | -74.2% (active) | 5.32% (active) | -69.3% (active) | 0.105% (active) | 100% (inactive) |  | 8.39% (active)
9 | N#Cc1nc2c(S(=O)(=O)c3ccc(Cl)cc3)c(N)n(Nc3cccc(Cl)c3)c2nc1C#N | 121% (inactive) | 33.3% (inactive) | 56.8% (inactive) | 63% (inactive) | 36.3% (inactive) | 67.7% (inactive) | 88.5% (inactive) | 49.2% (inactive) |  | 49.5% (inactive)
10 | COc1ccc(Cl)cc1NC(=O)C(Br)C(Br)C(=O)O (centres undefined) | -24.7% (active) | 90.9% (inactive) | 59.3% (inactive) | 71.2% (inactive) | 111% (inactive) | 78.7% (inactive) | 96.3% (inactive) | 86.6% (inactive) |  | 16.9% (inactive)
11 | CCCCCCCOc1c(OC)cc(C2CC(=O)Nc3c2c(C)nn3-c2nc3ccccc3[nH]2)cc1OC (centres undefined) | -56.8% (active) | -26.5% (active) | 9.34% (active) | -69.7% (active) | 11% (inactive) | 1.49% (active) | -41% (active) | -28.6% (active) | 24.5% (inactive) | 15.2% (inactive)
12 | CC/C=C/C/C=C/C/C=C/C/C=C/C/C=C/C/C=C/CCC(=O)Nc1ccn([C@@H]2O[C@H](CO)[C@@H](O)C2(F)F)c(=O)n1 | 83.1% (inactive) | 70% (inactive) | -2.1% (active) | 3.26% (active) | 67.9% (inactive) | 6.15% (active) | 12.4% (inactive) | 16.6% (inactive) |  | 1.85% (active)
13 | Cn1cc(-c2csc(-c3cccc(F)c3)n2)c2cccnc21 | -51.7% [100 µM] (active) | 21.3% [100 µM] (inactive) | -65% [100 µM] (active) | -27.7% [100 µM] (active) | -52.7% [100 µM] (active) | -31.8% [100 µM] (active) | -57.2% [100 µM] (active) | -84.2% [100 µM] (active) |  | 4.1% [100 µM] (active)
14 | CC(C)CC(NC(=O)CN(Cc1ccccc1)S(C)(=O)=O)C(=O)O (centres undefined) | 125% (inactive) | 97.9% (inactive) | 108% (inactive) | 96.7% (inactive) | 93.9% (inactive) | 102% (inactive) | 62.2% (inactive) | 95.3% (inactive) |  | 94.7% (inactive)
15 | Cc1ccc2[nH]c(=O)c3c(c2c1)OC(N)=C(C#N)C31c2cc(Br)ccc2-c2ccc(Br)cc21 | 77.1% (inactive) | 60.3% (inactive) | 82.7% (inactive) | 58.3% (inactive) | 84.2% (inactive) | 62.3% (inactive) | 49.1% (inactive) | 79.7% (inactive) |  | 62.3% (inactive)
16 | O=C(COc1ccc(/C=C2\Oc3ccccc3C2=O)cc1)Nc1nc2c(s1)CCCC2 | 84% (inactive) | 26.4% (inactive) | 46% (inactive) | -59.9% (active) | 79.7% (inactive) | 65.5% (inactive) | -98.4% (active) | 110% (inactive) |  | -64.3% (active)
17 | CCCCCCCCn1ccc2cc(NC(=O)Cn3cc(CN4CCCC4)nn3)ccc21 | 68.6% (inactive) | 88.8% (inactive) | 44.4% (inactive) | 6.9% (active) | 89.9% (inactive) | 89.4% (inactive) | 8.76% (active) | 87.2% (inactive) |  | 32.8% (inactive)
18 | O=C(Nc1ccccc1-c1nc2ccccc2c(=O)[nH]1)c1cc2ccccc2[nH]1 | 96.4% (inactive) | 78.9% (inactive) | 94.7% (inactive) | 63.6% (inactive) | 111% (inactive) | 86.7% (inactive) | 81.8% (inactive) | 119% (inactive) | 97.4% (inactive) | 95.6% (inactive)
19 | O=C1OC(c2nc3ccccc3s2)=C/C1=C\c1ccc(O)cc1 | 110% (inactive) | 102% (inactive) | 93.9% (inactive) | 75.8% (inactive) | 114% (inactive) | 99.5% (inactive) | 85.4% (inactive) | 108% (inactive) |  | 102% (inactive)
20 | O=C(Nc1ccc(Nc2ccncc2)cc1)c1ccc(C(=O)Nc2ccc(Nc3ccncc3)cc2)cc1 | 53.7% (inactive) | 91.8% (inactive) | 88.1% (inactive) | 89.4% (inactive) | 137% (inactive) | 97.2% (inactive) | 81.6% (inactive) | 117% (inactive) |  | 71.5% (inactive)
21 | COc1cc(/C=N/Nc2ncc(-c3cc4cc5c(cc4o3)OCO5)s2)cc(OC)c1OC | 79.7% (inactive) | 71.4% (inactive) | 71.2% (inactive) | 66.8% (inactive) | 101% (inactive) | 74.3% (inactive) | 64.2% (inactive) | 75.6% (inactive) | 26% (inactive) | 18.6% (inactive)
22 | O=Cc1c[nH]c2ccc(-c3csc4ccccc34)cc12 | 110% (inactive) | 55.9% (inactive) | 75.2% (inactive) | 42.9% (inactive) | 60.6% (inactive) | 63.7% (inactive) | 39.7% (inactive) | 43.5% (inactive) |  | 15.7% (inactive)
23 | Cc1cc[c-]cc1.Fc1c[c-]c(-c2ccccn2)c(F)c1.[Pt+2].c1ccc(P(C[PH+](c2ccccc2)c2ccccc2)c2ccccc2)cc1 | 4.88% (active) | 7.66% (active) | 6.18% (active) | 11.4% (inactive) | 31.5% (inactive) | -1.88% (active) | 0.998% (active) | 9.17% (active) |  | 10.7% (inactive)
24 | CCOP(=O)(OCC)C1CP(=O)(c2ccccc2)CC(C)=C1Cl (centres undefined) | 102% (inactive) | 107% (inactive) | 96% (inactive) | 68.1% (inactive) | 77.1% (inactive) | 109% (inactive) | 108% (inactive) | 111% (inactive) | -90.6% (active) | 93% (inactive)
25 | C=CC(=O)Nc1cccc(Oc2nccc(Nc3nnc(C4CC4)s3)n2)c1 | 108% (inactive) | 104% (inactive) | 87.4% (inactive) | 72.4% (inactive) | 104% (inactive) | 97.7% (inactive) | 92.3% (inactive) | 101% (inactive) |  | 75.7% (inactive)
26 | NC(=O)c1ccc[n+]([C@@H]2O[C@H](COP(=O)([O-])OP(=O)(O)OC[C@H]3O[C@@H](n4cnc5c(N)ncnc54)[C@H](O)[C@@H]3O)[C@@H](O)[C@H]2O)c1 | 137% (inactive) | 106% (inactive) | 107% (inactive) | 105% (inactive) | 120% (inactive) | 106% (inactive) | 98.3% (inactive) | 97.2% (inactive) |  | 108% (inactive)
